Screening data: PubChem BioAssay, several laboratories
M18AAP inhibitor: PfM18AAP enzyme inhibition; recombinant PfM18AAP, H-Glu-NHMec fluorogenic cleavage; inhibition, % at 7.35 µM; actives 1.2% (n = 290,000);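 active = inhibition above the campaign mean inhibition over all tested compounds plus 3 SD, cut at about 28% in these data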
NPR2 activator: GC-B (human) receptor activation | actives 0.11% (n = 370,000) | P20594 | HEK293-GC-B cells, CNP EC30, cGMP TR-FRET; 0% at EC30 CNP, 100% saturating CNP | activation, % at 10 µM;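 active = activation at 10 µM reaching about 35% in either raw or pattern-adjusted values, limit read from the data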
Target sequence (P20594 whole entry, looked up): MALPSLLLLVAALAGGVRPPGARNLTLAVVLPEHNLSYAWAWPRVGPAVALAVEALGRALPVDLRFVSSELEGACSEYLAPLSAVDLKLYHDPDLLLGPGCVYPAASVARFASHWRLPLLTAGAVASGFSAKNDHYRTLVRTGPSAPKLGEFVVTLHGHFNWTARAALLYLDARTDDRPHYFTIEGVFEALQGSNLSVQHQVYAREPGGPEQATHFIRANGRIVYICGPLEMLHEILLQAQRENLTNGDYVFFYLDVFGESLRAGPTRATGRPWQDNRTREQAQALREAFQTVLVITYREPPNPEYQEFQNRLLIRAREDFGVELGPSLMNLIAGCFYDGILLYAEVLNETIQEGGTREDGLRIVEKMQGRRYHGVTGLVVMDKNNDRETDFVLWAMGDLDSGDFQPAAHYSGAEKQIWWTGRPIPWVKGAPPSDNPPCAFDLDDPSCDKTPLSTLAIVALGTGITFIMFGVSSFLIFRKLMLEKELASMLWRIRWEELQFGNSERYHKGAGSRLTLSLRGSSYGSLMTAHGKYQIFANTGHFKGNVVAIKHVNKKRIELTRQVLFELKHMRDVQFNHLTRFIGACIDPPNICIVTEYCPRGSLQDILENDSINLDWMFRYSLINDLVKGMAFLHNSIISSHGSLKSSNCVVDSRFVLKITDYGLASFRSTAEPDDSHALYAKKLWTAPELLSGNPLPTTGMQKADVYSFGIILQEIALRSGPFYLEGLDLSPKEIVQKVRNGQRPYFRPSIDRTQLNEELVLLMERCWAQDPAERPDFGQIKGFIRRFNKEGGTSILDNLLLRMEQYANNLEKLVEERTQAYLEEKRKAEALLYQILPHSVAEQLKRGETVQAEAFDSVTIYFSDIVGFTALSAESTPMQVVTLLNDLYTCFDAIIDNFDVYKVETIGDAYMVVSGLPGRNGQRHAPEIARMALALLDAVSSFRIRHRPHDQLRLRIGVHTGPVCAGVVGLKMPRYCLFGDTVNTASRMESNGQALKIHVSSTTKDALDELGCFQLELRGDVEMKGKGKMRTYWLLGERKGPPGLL
GC-A act: GC-A (human) enzyme activation | P16066 | actives 0.14% (n = 370,000) | activation, % at 10 µM | HEK293 GC-A cells, cGMP TR-FRET, EC30 ANP; 0% at EC30 ANP, 100% saturating ANP; in the data active = activation above about 40%
PLC-beta3 inh: blocks human PLC-beta3 enzyme activity | Q01970 | Purified PLC-beta3, fluorogenic substrate, fluorescence | inhibition, % at 12.2 µM | actives 0.18% (n = 370,000)
Rce1 inh: yeast Ras-converting enzyme inhibition | Q03530 | yeast membranes, quenched prenylated peptide cleavage fluorescence | calls only | actives 0.27% (n = 290,000);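 active = fall in fluorescence gain of 50% or more versus controls, with final raw signal at or below 3038400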
PLC-gamma1 inh: inhibitors of human phospholipase C gamma1. P19174. purified PLC-gamma1, fluorogenic substrate, fluorescence. inhibition, % at 12.2 µM. actives 0.84% (n = 370,000). AID 720700; in the data active = inhibition above about 9.5%
PLCg1 ctr: inhibits human PLC-gamma1 in PLC-beta3 counter-screen; inhibition, % at 12.3 µM; purified PLC-gamma1, fluorogenic substrate, fluorescence; actives 3.1% (n = 3,300); shares compounds with PLC-gamma1 inh; AID 743258; in the data active = inhibition above about 9.5%
PLCb3 confirm: human PLC-beta3 inhibition, confirmation | shares compounds with PLC-gamma1 inh | purified PLC-beta3, fluorogenic substrate fluorescence | inhibition, % at 12.3 µM | actives 1% (n = 3,300) | AID 743261
Hits are given with their value; - = inactive; . = no result given. Shown are actives, neighbours in structure and some others; about 2.2% of the full set was active somewhere. Cut-off read from the data, not from the text of the source, unless noted: active = inhibition above about 11%; inactive = the rest.

SMILES	M18AAP inhibitor	NPR2 activator	GC-A act	PLC-beta3 inh	Rce1 inh	PLC-gamma1 inh	PLCg1 ctr	PLCb3 confirm
COC(=O)[C@]12C[C@H](CC(=O)N3CCCCC3)C(=O)N(Cc3ccco3)C1=C[C@H](C(C)(C)C)O[C@@H]2C	.	-	-	-	.	-	.	.
O=C(CSc1nccn1Cc1ccco1)Nc1cccc(F)c1	-	-	-	-	-	10.0	-	-
Cc1ccccc1-c1cc(=O)c2c(O)cccc2o1	.	-	-	-	-	-	.	.
CCN(CC)C(=O)C1=C(C)N(Cc2ccc(C(C)(C)C)cc2)C(=O)C(CC(=O)NC2CCCC2)C1 (stereo not drawn)	.	-	-	-	.	11	-	-
CC(C)(C)OC(=O)N1CCC(N[C@@H](Cc2c[nH]c3ccccc23)C(=O)NCCc2c[nH]c3ccccc23)(C(=O)NC2CCCCC2)CC1	.	-	-	-	.	-	.	.
CCOc1cccc(-c2c(C(=O)N/N=C/c3ccc(C)s3)nnn2-c2nonc2N)c1	-	-	-	-	-	-	.	.
CCOC(=O)/C(N=Nc1sc(C(=O)OCC)c(C)c1C(=O)OCC)=C(\C)O	-	.	.	.	-	.	.	.
COC(=O)C1CN(C2CCCC2)CCS(=O)(=O)N1Cc1ccc(C)cc1 (stereo not drawn)	.	-	-	-	.	-	.	.
CCOc1ccc(NC2=C(Cl)C(=O)N(Cc3ccccc3)C2=O)cc1	-	-	-	-	.	11	-	-
CCNc1ccc(S(=O)(=O)NCCN(C)C)cc1[N+](=O)[O-]	-	-	-	-	-	-	.	.
CC(C)(C)n1nnnc1C(c1ccccc1)N1CCN(C(=O)C2CCCO2)CC1 (stereo not drawn)	.	-	-	-	.	9.9	-	-
O=C(c1ccccc1)n1ccc2ccc(-c3ccc4ccn(C(=O)c5ccccc5)c4c3)cc21	.	-	-	-	.	-	.	.
CC(C)(C)c1ccc(-c2nnc3n2N=C(c2ccc4ccccc4c2)CS3)cc1	.	-	-	-	.	-	.	.
O=C(NC1CCC1)C1CCC(=O)N(Cc2ccccc2F)C1 (stereo not drawn)	-	-	-	-	-	-	.	.
COc1ccc(C(=O)NCC2CCCN2S(=O)(=O)c2ccccc2)cc1OC (stereo not drawn)	.	-	-	-	.	9.5	-	-
COc1ccc(/C=N/NC(=O)C(=O)N2CCN(c3ccccc3OC)CC2)cc1	-	-	-	-	-	12	-	-
CCn1c(-c2ccc(C)cc2)n[nH]c1=S	-	-	-	-	-	-	.	.
Cc1ccc(SC[C@H](C)CN2CC[C@H](C)CCC2=O)cc1	-	-	-	-	-	-	.	.
Cc1cc(C)nc(NS(=O)(=O)c2ccc(NC(=O)C3COc4ccccc4O3)cc2)n1 (stereo not drawn)	-	-	-	-	-	-	.	.
COC(=O)[C@]12C[C@H](CC(=O)NCC3CCCCC3)C(=O)N(CCc3ccc(OC)c(OC)c3)C1=C[C@H](COCc1ccccc1)O[C@@H]2C	.	-	-	-	.	-	.	.
CCCCN(C(=O)CNC(=O)c1ccco1)C(C(=O)NC1CCCC1)c1ccc(OC)cc1 (stereo not drawn)	-	-	-	-	-	12	-	-
COc1ccc(S(=O)(=O)N2CCN(CCOc3ccc(Br)cc3)CC2)cc1OC	.	-	-	-	.	11	-	-
O=C(CSc1nc2[nH]ncc2c(=O)[nH]1)N1CCCC1	-	-	-	-	-	-	.	.
O=C(NCC(=O)N(c1cccnc1)C(C(=O)NC1CCCCC1)c1ccccc1F)c1ccco1 (stereo not drawn)	-	-	-	-	-	11	-	-
COc1ccc(S[C@]2(C(=O)N3CCN(c4ncccn4)CC3)CC(=O)N(c3ccsc3)[C@@H]2c2ccc(OC)cc2)cc1	.	-	-	-	.	-	.	.
SMILES	M18AAP inhibitor	NPR2 activator	GC-A act	PLC-beta3 inh	Rce1 inh	PLC-gamma1 inh	PLCg1 ctr	PLCb3 confirm
Cc1nn(CCOc2ccccc2)c(=O)n1-c1ccc(F)cc1	-	-	-	-	-	11	-	-
O=C(O)c1ccc(Cl)cc1NC(=O)C1CCCO1 (stereo not drawn)	-	-	-	12	-	-	-	-
CCCC[C@H]1C2CC(OC(=O)Nc3cccc(C(F)(F)F)c3)C(C2)[C@H]2CCCCN21 (stereo partly drawn)	.	-	-	-	.	-	.	.
Cc1ccccc1NC(=S)N1CCC(C(=O)c2ccc(F)cc2)CC1	-	-	-	-	-	9.9	-	-
CNC(=S)N/N=C/c1c(Cl)cccc1Cl	-	-	-	-	-	-	.	.
COc1ccc(Nc2nnc(SC(C(=O)Nc3cc(C)ccc3C)c3ccccc3)s2)cc1 (stereo not drawn)	-	-	-	-	-	-	.	.
C/C(=C1\SC(N2CCOCC2)=NC1=O)c1ccc(C)cc1	-	-	-	-	-	10	-	-
Cc1ccc(C)c(N(Cc2ccccc2F)S(C)(=O)=O)c1	-	-	-	-	-	10	-	-
Cc1ccc(-c2nc3ccsc3c(=O)[nH]2)cc1	-	-	-	-	-	10	-	-
O=C(NCCc1ccccc1)C(=O)N/N=C/c1ccc2c(c1)OCO2	-	-	-	-	-	-	.	.
Cc1ccc(OCCNCc2ccccc2)c(C)c1	-	-	-	-	.	-	.	.
Cc1cc(Cl)ccc1NC(=O)Nc1c(C)n(-c2ccccc2)c(=O)n1C	-	-	-	-	-	9.6	-	-
CCn1c(SCC(=O)Nc2ccc(S(=O)(=O)Nc3cc(C)nc(C)n3)cc2)nc2sc(C)c(C)c2c1=O	.	-	-	-	.	-	.	.
COc1cc(C2Oc3cc(C4Oc5cc(O)cc(O)c5C(=O)C4O)ccc3OC2CO)ccc1O (stereo not drawn)	-	-	-	-	-	-	.	.
O=[N+]([O-])c1ccc(CS(=O)(=O)c2ncn[nH]2)cc1	-	-	-	-	-	-	.	.
O=C(CCn1nnc(-c2cccs2)n1)N1CCCC1	.	-	-	-	.	-	.	.
CCCC1CCC2(CC1)CCC2OC(=S)Nc1cccc(C(F)(F)F)c1 (stereo not drawn)	.	-	-	-	.	-	.	.
O=S(=O)(CS(=O)(=O)c1ccccc1Br)c1ccccc1Br	.	-	-	-	.	22	17	-
O=C(NN=Cc1ccc(F)cc1)c1cccc(S(=O)(=O)N2CCCC2)c1	.	-	-	-	.	-	.	.
CC(=O)c1c(C)nn(C(=O)N2CCOCC2)c1C	.	-	-	15	-	-	-	-
CC1CCCN(c2nc3c(c(=O)n(C)c(=O)n3C)n2CCSc2nc3ccccc3o2)C1 (stereo not drawn)	-	-	-	-	-	10	-	-
Cc1ccc(-c2c[n+](CC(=O)Nc3ccccc3C)c3n2CCC3)cc1	-	-	-	-	-	9.8	-	-
Cc1ccc(S(=O)(=O)NCCSc2nncn2C)cc1	-	-	-	-	-	-	.	.
O=C(O)c1ccc(NC2=C/C(=N/S(=O)(=O)c3ccccc3)c3ccccc3C2=O)cc1	-	-	-	-	.	11	18	-
Cc1ccc([N+](=O)[O-])cc1CN1CCN(c2ncc(Cc3ccccc3)cn2)CC1	.	-	-	14	.	-	-	-
